Source: PubChem BioAssay AID1159580 (chemical genetic matrix, 2015)
Out of some 5,500 compounds screened, about 2,000 (36%) were called active. Not shown: some 18% with an inconclusive outcome. No stated cut-off is given here; in the data, active means normalized growth mostly below about 0.91 (no sharp cut-off); inconclusive means no clear call, values can overlap the other calls; inactive means mostly above about 0.92. This is one part of the list.

Assay: chemical genetic growth profiling, strain panel (AID 1159580);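 further: tested at 20 µM; growth read once vehicle control cultures reached saturation at 30 °C; 1 = growth at the plate median or of vehicle wells; lower values mean less growth of the strain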
Conditions: S. cerevisiae deletion strains, growth OD

Measured: normalized growth

Cc1ccc(C)c(OCCCC(C)(C)C(=O)O)c1
active: locus YKL009W, strain mrt4, hits give low values 0.437 | locus YKL068W, hits give low values 0.923 | locus YKL085W, strain MDH1 (second series), hits give low values 0.492 | locus YKL085W, strain MDH1, hits give low values 0.492 | locus YKR001C, strain vps1, hits give low values 0.644 | locus YLR039C, strain RIC1, hits give low values 0.469 | locus YLR113W, strain HOG1, hits give low values 0.752 | locus YLR262C, strain YPT6 (second series), hits give low values 0.706 | locus YLR262C, strain YPT6, hits give low values 0.509 | locus YLR268W, strain sec22, hits give low values 0.845 | locus YLR342W, strain FKS1 (second series), hits give low values 0.751 | locus YLR418C, strain cdc73, hits give low values 0.824 | locus YML032C, strain rad52, hits give low values 0.847 | locus YMR223W, strain ubp8, hits give low values 0.865 | locus YMR307W, strain GAS1, hits give low values 0.481 | locus YNL250W, strain rad50, hits give low values 0.578 | locus YNL271C, strain bni1, hits give low values 0.452 | locus YNL298W, strain CLA4, hits give low values 0.202 | locus YNL307C, strain MCK1, hits give low values 0.649 | locus YNR052C, strain pop2, hits give low values 0.775 | locus YOL147C, strain pex11, hits give low values 0.908 | locus YOR144C, strain elg1, hits give low values 0.907 | locus YOR184W, strain ser1, hits give low values 0.675 | locus YOR231W, strain MKK1, hits give low values 0.803 | locus YPL256C, strain CLN2, hits give low values 0.825 | locus YPR119W, strain clb2, hits give low values 0.93 | locus YPR141C, strain kar3, hits give low values 0.817 | locus YPR163C, strain tif3, hits give low values 0.857 | locus YPR167C, strain met16, hits give low values 0.914 | strain wtn01, hits give low values 0.877
inactive: locus YJR066W, strain TOR1, hits give low values 0.834 | locus YJR075W, strain HOC1, hits give low values 0.937 | locus YKL160W, strain elf1, hits give low values 0.968 | locus YKL190W, strain CNB1, hits give low values 0.962 | locus YKR026C, strain gcn3, hits give low values 0.976 | locus YKR091W, strain srl3, hits give low values 0.979 | locus YLL001W, strain dnm1, hits give low values 0.975 | locus YLL026W, hits give low values 0.976 | locus YLL041C, strain sdh2, hits give low values 0.98 | locus YLR027C, strain aat2, hits give low values 0.969 | locus YLR058C, strain SHM2, hits give low values 0.956 | locus YLR102C, strain apc9, hits give low values 0.949 | locus YLR221C, strain rsa3, hits give low values 0.959 | locus YLR258W, strain gsy2, hits give low values 0.942 | locus YLR320W, strain mms22, hits give low values 0.919 | locus YLR330W, strain CHS5, hits give low values 0.932 | locus YLR342W, strain FKS1, hits give low values 0.965 | locus YLR357W, strain rsc2, hits give low values 1.1 | locus YLR370C, strain arc18, hits give low values 0.948 | locus YLR371W, strain rom2, hits give low values 0.942 | locus YLR384C, strain iki3, hits give low values 0.987 | locus YML016C, strain PPZ1, hits give low values 0.951 | locus YML120C, strain ndi1, hits give low values 0.942 | locus YML124C, strain tub3, hits give low values 0.934 | locus YMR058W, strain fet3, hits give low values 0.963 | locus YMR078C, strain ctf18, hits give low values 0.918 | locus YMR125W, strain sto1, hits give low values 1.03 | locus YMR129W, hits give low values 0.983 | locus YMR205C, strain PFK2, hits give low values 0.986 | locus YMR231W, strain pep5, hits give low values 0.964 | locus YNL067W, strain RPL9B, hits give low values 0.956 | locus YNL071W, strain lat1, hits give low values 0.945 | locus YNL183C, strain NPR1, hits give low values 0.843 | locus YNL209W, strain ssb2, hits give low values 0.99 | locus YNL233W, strain BNI4, hits give low values 0.935 | locus YNL248C, strain rpa49, hits give low values 1.02 | locus YNL322C, strain KRE1 (second series), hits give low values 0.992 | locus YNR049C, strain mso1, hits give low values 0.982 | locus YOL012C, strain htz1 0.759 | locus YOR001W, strain rrp6, hits give low values 0.953 | locus YOR061W, strain CKA2, hits give low values 0.926 | locus YOR069W, strain VPS5, hits give low values 0.971 | locus YOR070C, strain gyp1, hits give low values 0.973 | locus YOR080W, strain dia2, hits give low values 1.01 | locus YOR083W, strain WHI5, hits give low values 0.982 | locus YOR106W, strain vam3, hits give low values 0.959 | locus YOR136W, strain idh2, hits give low values 0.989 | locus YOR265W, strain rbl2, hits give low values 1 | locus YOR270C, strain vph1, hits give low values 0.961 | locus YOR290C, strain snf2, hits give low values 0.906 | locus YOR316C, strain cot1, hits give low values 0.939 | locus YPL051W, strain arl3, hits give low values 0.923 | locus YPL055C, strain LGE1, hits give low values 0.925 | locus YPL078C, strain atp4, hits give low values 0.975 | locus YPL106C, strain sse1, hits give low values 1.15 | locus YPL240C, strain hsp82, hits give low values 0.977 | locus YPL241C, strain CIN2, hits give low values 0.948
